Consider five compounds from PubChem BioAssay (EPA / NIEHS).

As usually defined, the AC50 is the midpoint of the concentration-response curve, whichever way the signal moves.

A short description of experiment [1]: CEETOX_H295R_DOC: CeeTox H295R High-throughput Steroidogenesis Assay for DOC (AID 2283439). As to conditions: actives raise or lower the signal. A digest of the protocol:
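Secreted DOC was quantified from H295R media by HPLC-MS/MS after 48 h chemical exposure following 48 h forskolin (10 uM) prestimulation. Values were fitted in both directions relative to DMSO, the negative control and baseline.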

Experiment [2] in a line: CEETOX_H295R_ESTRADIOL: CeeTox H295R High-throughput Steroidogenesis Assay for Estradiol (AID 2283440).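 Also: estradiol secreted into medium quantified by LC-MS/MS after dansyl derivatisation.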 As to conditions: actives raise or lower the signal. The essentials:
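H295R adrenocortical cells were prestimulated with 10 uM forskolin for 48 h, then exposed to test chemical in 0.1% DMSO for 48 h. Medium estradiol was extracted with MTBE, dansyl-derivatized and quantified by HPLC-MS/MS; bidirectional fit versus DMSO.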

A short description of experiment [3]: CEETOX_H295R_ESTRONE: CeeTox H295R High-throughput Steroidogenesis Assay for Estrone (AID 2283441).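 Also: estrone secreted into medium measured by LC-MS/MS after dansyl derivatization.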 To be noted: actives raise or lower the signal. A digest of the protocol:
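H295R cells; 48 h forskolin (10 uM) prestimulation; 48 h compound exposure, 0.1% DMSO final. Medium estrone: MTBE extraction, dansyl derivatization, HPLC-MS/MS. Bidirectional fit vs DMSO.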

Experiment [4] can be described thus: CEETOX_H295R_PROG: CeeTox H295R High-throughput Steroidogenesis Assay for Progesterone (PROG) (AID 2283442). To be noted: actives raise or lower the signal. A digest of the protocol:
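H295R human adrenal cells were prestimulated with 10 uM forskolin for 48 h, then exposed to test chemical (0.1% DMSO final) for 48 h. Medium progesterone was MTBE-extracted and quantified by HPLC-MS/MS, with bidirectional fitting against DMSO.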

Read-out in experiment [5]: Tumor necrosis factor receptor superfamily member 6 (Homo sapiens) (UniProt P25445)
The experiment in a line: LTEA_HepaRG_FAS: Life Technologies and Expression Analysis (LTEA) Assay for Fas cell surface death receptor (FAS) using HepaRG (AID 2283447). To be noted: mRNA level, 48 h; actives raise or lower the signal. The essentials:
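Differentiated HepaRG cells in serum-free induction medium were exposed 48 h to 8 half-log concentrations up to 100 uM in 0.5% DMSO, in duplicate. FAS mRNA was measured by qRT-PCR normalised to ACTB, GAPDH and POLR2A; bidirectional fit versus DMSO.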

Read-out in experiment [6]: Cyclin D2 (CCND2), CCND2 (gene 894)
The experiment in a line: LTEA_HepaRG_CCND2: Life Technologies and Expression Analysis (LTEA) Assay for Cyclin D2 (CCND2) using HepaRG (AID 2283449).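 Also: CCND2 transcript measured by TaqMan qRT-PCR and normalised to three housekeeping genes.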 To be noted: mRNA level, 48 h; actives raise or lower the signal. A digest of the protocol:
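Chemicals in 0.5% DMSO, eight half-log concentrations from 100 uM top, were applied in duplicate for 48 h to human HepaRG cells in serum-free induction medium. CCND2 mRNA by TaqMan qRT-PCR, normalised to ACTB/GAPDH/POLR2A; bidirectional fit versus DMSO.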

Read-out in experiment [7]: Cyclin Dependent Kinase Inhibitor 1A (CDKN1A), CDKN1A (gene 1026)
The experiment can be described thus: LTEA_HepaRG_CDKN1A: Life Technologies and Expression Analysis (LTEA) Assay for Cyclin Dependent Kinase Inhibitor 1A (CDKN1A) using HepaRG (AID 2283450). As to conditions: mRNA level, 48 h; actives raise or lower the signal. The essentials:
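Differentiated human HepaRG cells, pre-cultured 48 h, were exposed in duplicate for 48 h in serum-free induction medium to eight half-log concentrations up to 100 uM (0.5% DMSO). CDKN1A mRNA was measured by qRT-PCR, normalized to ACTB/GAPDH/POLR2A, bidirectionally fitted versus DMSO.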

Read-out in experiment [8]: catalase (CAT), CAT (gene 847)
The experiment in a line: LTEA_HepaRG_CAT: Life Technologies and Expression Analysis (LTEA) Assay for catalase (CAT) using HepaRG (AID 2283452). As to conditions: mRNA level, 48 h; actives raise or lower the signal. A digest of the protocol: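 HepaRG cells in serum-free induction medium, 0.5% DMSO vehicle, exposed 48 h in duplicate over 8 half-log concentrations from 100 uM. CAT mRNA measured by qRT-PCR, normalized to ACTB, GAPDH, POLR2A; bidirectional fit versus DMSO.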

Read-out in experiment [9]: flavin-containing dimethylaniline monooxygenases 3 (FMO3), FMO3 (gene 2328)
The experiment in a line: LTEA_HepaRG_FMO3: Life Technologies and Expression Analysis (LTEA) Assay for flavin-containing dimethylaniline monooxygenases 3 (FMO3) using HepaRG (AID 2283453). To be noted: mRNA level, 48 h; actives raise or lower the signal. The essentials: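 HepaRG, 48 h exposure, 8-pt half-log series from 100 uM, 0.5% DMSO vehicle, duplicates; FMO3 transcript by Fluidigm TaqMan qRT-PCR, housekeeping-normalized; gain/loss fit vs DMSO.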

Read-out in experiment [10]: Cytochrome P450 (CYP1A1), CYP1A1 (gene 1543)
The experiment in a line: LTEA_HepaRG_CYP1A1: Life Technologies and Expression Analysis (LTEA) Assay for Cytochrome P450 (CYP1A1) using HepaRG (AID 2283454). To be noted: mRNA level, 48 h; actives raise or lower the signal. The essentials: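 Differentiated HepaRG cells in serum-free induction medium were exposed in duplicate for 48 h to eight half-log concentrations up to 100 uM in 0.5% DMSO. CYP1A1 mRNA was quantified by TaqMan qRT-PCR, normalized to ACTB, GAPDH and POLR2A.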

Read-out in experiment [11]: CFLAR gene, CFLAR (gene 8837)
The experiment can be described thus: LTEA_HepaRG_CFLAR: Life Technologies and Expression Analysis (LTEA) Assay for CFLAR gene using HepaRG (AID 2283455). As to conditions: mRNA level, 48 h; actives raise or lower the signal. A digest of the protocol:
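Differentiated HepaRG cells in serum-free induction medium were exposed 48 h in duplicate to eight half-log concentrations up to 100 uM in 0.5% DMSO; mRNA measured by TaqMan qRT-PCR, normalized to ACTB, GAPDH, POLR2A; bidirectional fitting versus DMSO.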

Read-out in experiment [12]: Forkhead box O1 (FOXO1), FOXO1 (gene 2308)
The experiment in a line: LTEA_HepaRG_FOXO1: Life Technologies and Expression Analysis (LTEA) Assay for Forkhead box O1 (FOXO1) using HepaRG (AID 2283456). As to conditions: mRNA level, 48 h; actives raise or lower the signal. A digest of the protocol: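 Differentiated HepaRG cells, in serum-free induction medium with 0.5% DMSO, exposed 48 h in duplicate to 8-point half-log series from 100 uM. FOXO1 mRNA measured by TaqMan qRT-PCR, normalized to ACTB, GAPDH, POLR2A; bidirectional fit versus DMSO.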

Read-out in experiment [13]: growth arrest and DNA damage 45 (GADD45A), GADD45A (gene 1647)
The experiment in a line: LTEA_HepaRG_GADD45A: Life Technologies and Expression Analysis (LTEA) Assay for growth arrest and DNA damage 45 (GADD45A) using HepaRG (AID 2283458). To be noted: mRNA level, 48 h; actives raise or lower the signal. A digest of the protocol: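 Human HepaRG liver cells are treated in duplicate for 48 h with chemicals in 0.5% DMSO, highest concentration 100 uM. Expression is read by qRT-PCR and analyzed in both directions against vehicle.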

Read-out in experiment [14]: Forkhead box O3 (FOXO3), FOXO3 (gene 2309)
The experiment can be described thus: LTEA_HepaRG_FOXO3: Life Technologies and Expression Analysis (LTEA) Assay for Forkhead box O3 (FOXO3) using HepaRG (AID 2283459). As to conditions: mRNA level, 48 h; actives raise or lower the signal. A digest of the protocol:
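Differentiated human HepaRG cells, 48 h post-plating, exposed in duplicate for 48 h in serum-free induction medium; 8-point half-log series from 100 uM in 0.5% DMSO. FOXO3 mRNA by TaqMan qRT-PCR, normalized to ACTB/GAPDH/POLR2A; bidirectional fit versus DMSO.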

Read-out in experiment [15]: ABC Transporter (ABCB1), ABCB1 (gene 5243)
The experiment can be described thus: LTEA_HepaRG_ABCB1: Life Technologies and Expression Analysis (LTEA) Assay for ABC Transporter (ABCB1) using HepaRG (AID 2283460). As to conditions: mRNA level, 48 h; actives raise or lower the signal. The essentials:
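HepaRG cells exposed in duplicate for 48 h in serum-free induction medium to eight half-log concentrations up to 100 uM in 0.5% DMSO. ABCB1 mRNA quantified by qRT-PCR, normalised to ACTB, GAPDH and POLR2A; fitted bidirectionally versus DMSO.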

Read-out in experiment [16]: growth arrest and DNA damage 45 (GADD45B), GADD45B (gene 4616)
The experiment can be described thus: LTEA_HepaRG_GADD45B: Life Technologies and Expression Analysis (LTEA) Assay for growth arrest and DNA damage 45 (GADD45B) using HepaRG (AID 2283461). To be noted: mRNA level, 48 h; actives raise or lower the signal. The essentials:
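Differentiated HepaRG cells, plated 48 h then switched to serum-free induction medium, were exposed 48 h in duplicate to eight half-log concentrations from 100 uM in 0.5% DMSO; mRNA quantified by qRT-PCR, normalized to ACTB/GAPDH/POLR2A, bidirectional fit versus DMSO.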

Read-out in experiment [17]: Fatty acid synthase (Homo sapiens) (UniProt P49327)
The experiment in a line: LTEA_HepaRG_FASN: Life Technologies and Expression Analysis (LTEA) Assay for Fatty Acid Synthase (FASN) using HepaRG (AID 2283448). To be noted: mRNA level, 48 h; actives raise or lower the signal. The essentials:
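Transcript-level assay: HepaRG liver cells are treated for 48 h across an eight-point range topping at 100 uM, and FASN mRNA, normalized to three housekeeping genes, is compared with DMSO controls in both directions.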

Read-out in experiment [18]: Cyclin D1 (CCND1), CCND1 (gene 595)
The experiment can be described thus: LTEA_HepaRG_CCND1: Life Technologies and Expression Analysis (LTEA) Assay for Cyclin D1 (CCND1) using HepaRG (AID 2283451).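 As to AC50: TaqMan qRT-PCR transcript level normalised to ACTB GAPDH and POLR2A housekeeping genes.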 As to conditions: mRNA level, 48 h; actives raise or lower the signal. A digest of the protocol: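 Differentiated human HepaRG cells in serum-free induction medium were exposed 48 h to eight half-log concentrations up to 100 uM in 0.5% DMSO; mRNA quantified by TaqMan qRT-PCR, normalized to ACTB, GAPDH, POLR2A, fitted bidirectionally versus DMSO.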

A short description of experiment [19]: CEETOX_H295R_TESTO: CeeTox H295R High-throughput Steroidogenesis Assay for Testosterone (TESTO) (AID 2283457). To be noted: actives raise or lower the signal. The essentials: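 H295R human adrenal cells in DMEM/F12 with ITS+ and Nu-Serum, exposed to chemicals for 48 h. Testosterone in medium measured by MTBE extraction, reverse-phase HPLC-MS/MS; bidirectional fit versus DMSO baseline. MTT viability checked in same wells.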

Molecules are shown by their SMILES. Calls of active or inactive are those of the source. The calls were made as follows: active = hit-call score of the fitted dose curve at least 0.9, where 1 is the maximum; inactive = score below 0.9.

Chain of Fatty acid synthase (Homo sapiens) (P49327 whole entry, looked up): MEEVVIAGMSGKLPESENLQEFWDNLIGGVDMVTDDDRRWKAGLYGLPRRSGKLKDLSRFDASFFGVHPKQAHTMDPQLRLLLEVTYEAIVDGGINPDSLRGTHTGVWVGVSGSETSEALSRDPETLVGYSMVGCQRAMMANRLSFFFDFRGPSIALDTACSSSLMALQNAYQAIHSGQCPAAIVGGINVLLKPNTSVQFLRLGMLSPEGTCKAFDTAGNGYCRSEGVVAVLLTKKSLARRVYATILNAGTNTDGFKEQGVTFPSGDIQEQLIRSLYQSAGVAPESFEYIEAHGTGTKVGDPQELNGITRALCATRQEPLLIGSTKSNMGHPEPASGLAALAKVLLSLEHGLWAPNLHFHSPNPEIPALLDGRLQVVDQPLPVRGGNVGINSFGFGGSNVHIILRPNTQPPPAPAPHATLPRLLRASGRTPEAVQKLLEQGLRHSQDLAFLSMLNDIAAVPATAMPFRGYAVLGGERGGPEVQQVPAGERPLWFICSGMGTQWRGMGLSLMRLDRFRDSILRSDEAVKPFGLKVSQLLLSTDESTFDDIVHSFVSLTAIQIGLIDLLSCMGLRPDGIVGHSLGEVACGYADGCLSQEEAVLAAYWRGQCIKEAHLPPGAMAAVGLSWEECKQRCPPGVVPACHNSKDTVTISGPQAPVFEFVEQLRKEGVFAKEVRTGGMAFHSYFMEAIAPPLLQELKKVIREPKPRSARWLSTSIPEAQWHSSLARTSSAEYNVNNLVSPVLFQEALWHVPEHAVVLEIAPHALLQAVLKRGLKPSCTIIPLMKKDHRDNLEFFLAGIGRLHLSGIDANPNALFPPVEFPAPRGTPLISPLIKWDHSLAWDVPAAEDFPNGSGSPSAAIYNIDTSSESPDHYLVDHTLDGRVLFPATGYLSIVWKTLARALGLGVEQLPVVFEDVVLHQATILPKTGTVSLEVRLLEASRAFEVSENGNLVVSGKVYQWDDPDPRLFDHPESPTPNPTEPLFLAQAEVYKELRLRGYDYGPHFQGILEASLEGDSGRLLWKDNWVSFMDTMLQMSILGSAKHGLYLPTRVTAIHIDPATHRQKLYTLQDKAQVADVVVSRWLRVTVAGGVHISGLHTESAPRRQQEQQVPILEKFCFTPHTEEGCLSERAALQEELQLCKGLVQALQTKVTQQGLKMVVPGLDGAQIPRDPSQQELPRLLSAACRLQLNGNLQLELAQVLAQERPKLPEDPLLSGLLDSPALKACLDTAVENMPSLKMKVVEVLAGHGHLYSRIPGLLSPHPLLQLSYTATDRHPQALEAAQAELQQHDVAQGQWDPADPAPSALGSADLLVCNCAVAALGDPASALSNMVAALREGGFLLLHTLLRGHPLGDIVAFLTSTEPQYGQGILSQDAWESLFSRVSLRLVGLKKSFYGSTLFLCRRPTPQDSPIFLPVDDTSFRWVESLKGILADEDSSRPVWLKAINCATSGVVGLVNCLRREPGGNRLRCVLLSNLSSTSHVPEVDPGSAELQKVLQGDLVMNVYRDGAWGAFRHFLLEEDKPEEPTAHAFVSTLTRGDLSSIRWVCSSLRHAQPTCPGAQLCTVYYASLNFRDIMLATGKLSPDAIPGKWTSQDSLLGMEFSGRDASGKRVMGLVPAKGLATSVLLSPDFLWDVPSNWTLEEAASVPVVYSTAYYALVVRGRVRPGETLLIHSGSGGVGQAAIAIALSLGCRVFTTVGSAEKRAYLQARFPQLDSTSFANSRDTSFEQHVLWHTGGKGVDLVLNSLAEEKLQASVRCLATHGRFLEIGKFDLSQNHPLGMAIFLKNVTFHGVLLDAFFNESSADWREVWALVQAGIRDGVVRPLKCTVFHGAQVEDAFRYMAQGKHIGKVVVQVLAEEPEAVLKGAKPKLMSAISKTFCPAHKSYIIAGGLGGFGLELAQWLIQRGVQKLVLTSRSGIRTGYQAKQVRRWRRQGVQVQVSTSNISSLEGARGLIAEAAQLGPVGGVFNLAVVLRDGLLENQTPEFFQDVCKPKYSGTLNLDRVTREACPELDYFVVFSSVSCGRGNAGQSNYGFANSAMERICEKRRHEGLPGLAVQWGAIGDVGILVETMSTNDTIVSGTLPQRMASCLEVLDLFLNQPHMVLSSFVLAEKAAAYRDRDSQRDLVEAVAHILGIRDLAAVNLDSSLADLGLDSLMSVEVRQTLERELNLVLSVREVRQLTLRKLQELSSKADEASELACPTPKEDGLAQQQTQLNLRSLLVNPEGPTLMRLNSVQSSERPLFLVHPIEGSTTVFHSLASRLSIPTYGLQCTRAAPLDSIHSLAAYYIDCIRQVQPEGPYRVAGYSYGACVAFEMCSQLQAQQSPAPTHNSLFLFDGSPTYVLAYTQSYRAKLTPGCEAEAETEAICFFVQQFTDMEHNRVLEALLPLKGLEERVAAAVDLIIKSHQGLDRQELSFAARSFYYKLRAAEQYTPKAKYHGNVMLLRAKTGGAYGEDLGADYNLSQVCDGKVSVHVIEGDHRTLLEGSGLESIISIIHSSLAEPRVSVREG

In the case of `COP(=S)(OC)Oc1ccc(SC)c(C)c1`, the result in [1], in experiment [2], in [3], in experiment [4], in experiment [5] and in experiment [6] was inactive. Besides, the call in experiment [7], in experiment [8], in experiment [9], in experiment [11], in experiment [12] and in [13] was inactive. Also, the result in [14], in [15] and in [16] was inactive. In addition, the AC50 in [10] is 28.8 µM (active).
In the case of `O=C(NC(=O)c1c(F)cccc1F)Nc1ccc(OC(F)(F)C(F)OC(F)(F)F)c(Cl)c1` (stereo unspecified), the compound was called inactive in experiment [1], in experiment [2], in experiment [3], in [4], in experiment [5] and in experiment [6]. Further, the call in experiment [7], in [8], in experiment [9], in experiment [11], in [12] and in experiment [13] was inactive. Moreover, the compound was classed as inactive in [14], in experiment [15] and in experiment [16]. Further, the results for the AC50 in experiment [17] and in experiment [10] were 8.63 µM (active) and 21.2 µM (active), respectively.
On to `C#CCN1C(=O)COc2cc(F)c(N3C(=O)C4=C(CCCC4)C3=O)cc21`, for which the result in experiment [1], in [2], in experiment [3], in experiment [4], in [5] and in experiment [17] was inactive. Further, the compound was classed as inactive in experiment [7], in [18], in experiment [8], in [9], in experiment [11] and in experiment [12]. The compound was called inactive in experiment [19], in experiment [13], in [14] and in experiment [16]. The AC50 is 65.6 µM (active) in [10] and 9.92 µM (active) in experiment [15].
Consider `N#Cc1c(Cl)c(Cl)c(Cl)c(C#N)c1Cl`, for which the compound was classed as inactive in [1], in [2], in experiment [3], in experiment [4], in [5] and in experiment [6]. Also, the compound was classed as inactive in experiment [7], in experiment [13], in experiment [15] and in [16]. For the same compound, the half-maximal activity concentration (AC50) in [17] is 35.5 µM (active); in experiment [18] it was 13.5 µM (active); in experiment [8], 65.7 µM (active); in experiment [9], 36.6 µM (active); in [10], 23.1 µM (active); in [11] it was 50 µM (active). In addition, the AC50 in experiment [12] is 21.2 µM (active); in experiment [14], 15.2 µM (active).
`CC1(C)C(C=C(Cl)Cl)C1C(=O)OC(C#N)c1ccc(F)c(Oc2ccccc2)c1` (stereo unspecified): the compound was classed as inactive in experiment [1], in [2], in experiment [3], in experiment [4], in [5] and in experiment [17]. The compound was classed as inactive in experiment [6], in experiment [7], in experiment [8], in experiment [9], in [11] and in experiment [12]. The call in [13], in experiment [14] and in experiment [16] was inactive. Moreover, the AC50 in [10] was 37.7 µM (active); in experiment [15], 24.5 µM (active).
